Common to all, as to assay: NCI-60 one-dose screen, 48 h (100 = growth as untreated, 0 = no growth, -100 = all killed)
The test system of one assay is HCT-15 colon. As to conditions: 10 µM unless noted.
A further assay deals with HT29 colon. Conditions: 10 µM unless noted.
The next assay relates to SNB-19 CNS. As to conditions: 10 µM unless noted.
Another assay has as its system U251 CNS. Conditions: 10 µM unless noted.
The subject of a further assay is PC-3 prostate. As to conditions: 10 µM unless noted.
The next assay relates to SK-MEL-5 melanoma. As to conditions: 10 µM unless noted.
The next assay concerns UACC-62 melanoma. Conditions: 10 µM unless noted.
The subject of another assay is SK-MEL-28 melanoma. Conditions: 10 µM unless noted.
In another assay the test system is SK-MEL-2 melanoma. Conditions: 10 µM unless noted.
The subject of the next assay is SN12C renal. As to conditions: 10 µM unless noted.
The next assay concerns UO-31 renal. As to conditions: 10 µM unless noted.
The test system of another assay is ACHN renal. As to conditions: 10 µM unless noted.
The next assay has as its system A498 renal. As to conditions: 10 µM unless noted.
The subject of a further assay is CCRF-CEM leukemia. As to conditions: 10 µM unless noted.
The test system of a further assay is MOLT-4 leukemia. Conditions: 10 µM unless noted.
A further assay has as its system SNB-75 CNS. As to conditions: 10 µM unless noted.
Another assay concerns LOX IMVI melanoma. Conditions: 10 µM.
For a further assay, the system named is EKVX NSCLC. As to conditions: 10 µM unless noted.
Another assay deals with TK-10 renal. Conditions: 10 µM unless noted.
Another assay concerns CAKI-1 renal. Conditions: 10 µM unless noted.

Each structure is given as a SMILES string. The panel holds about 83,000 compounds, 20% with a hit somewhere; the sample as a whole holds those more often.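 48-hour exposure, single concentration, 96-well plates; percent growth endpoint where 0 means no net growth. Active: below 10.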 Values without a mark were called inactive. Calls of active or inactive are those of the source.

Consider `Oc1c(Cl)cc(Cl)cc1C(c1cc(Cl)cc(Cl)c1O)C(Cl)(Cl)Cl`, for which the growth in the assay on HCT-15 colon was 2.87% (active); in the assay on HT29 colon it was 7.53% (active); in the assay on SNB-19 CNS it was 19.2%; in the assay with U251 CNS, 4.24% (active); with PC-3 prostate, -7.63% (active); with SK-MEL-5 melanoma it was -38.8% (active). The growth was 11.8% in the assay on UACC-62 melanoma; 30.4% with SK-MEL-28 melanoma; -33.9% (active) with SK-MEL-2 melanoma; 0.98% (active) in the assay with SN12C renal; -21.4% (active) in the assay on UO-31 renal; -19.7% (active) with ACHN renal. The results for the growth in the assay with A498 renal, with CCRF-CEM leukemia and in the assay on MOLT-4 leukemia were -26.6% (active), 8.74% (active) and 3.86% (active), respectively.

Turning to `O=C1Nc2ccc(Br)cc2C1=O`, the growth is 100% in the assay with HCT-15 colon; 100% in the assay with HT29 colon; 92.7% with SNB-75 CNS; 92.8% in the assay with PC-3 prostate; 101% in the assay on SK-MEL-5 melanoma; 90.4% in the assay with UACC-62 melanoma. Further, the growth was 87.4% in the assay with LOX IMVI melanoma; 108% in the assay on SK-MEL-28 melanoma; 117% in the assay with SK-MEL-2 melanoma; 101% in the assay with EKVX NSCLC; 97% in the assay on SN12C renal; 78.9% with UO-31 renal. The growth in the assay with TK-10 renal is 131%; in the assay with ACHN renal, 101%; in the assay with CAKI-1 renal, 100%; in the assay with A498 renal, 107%; in the assay on CCRF-CEM leukemia, 93.5%; with MOLT-4 leukemia it was 95.9%.

As to `COc1c(C)c2c(c(O)c1C/C=C(\C)CCC(=O)O)C(=O)OC2`, the growth with HCT-15 colon is 20.7%; with HT29 colon, 13.3%; in the assay on SNB-75 CNS, 48.1%; in the assay on U251 CNS it was 18.3%; in the assay with PC-3 prostate it was 40.3%; in the assay with SK-MEL-5 melanoma, 23.6%. For the same molecule, the growth in the assay on UACC-62 melanoma is 41.7%; in the assay with LOX IMVI melanoma it was 12.1%; in the assay on SK-MEL-28 melanoma, 31.3%; in the assay with EKVX NSCLC, 48.2%; with SN12C renal it was 34.4%; in the assay with UO-31 renal, 27.9%. Besides, the growth in the assay with CAKI-1 renal was 6.69% (active); with A498 renal it was 61.7%; with CCRF-CEM leukemia, 26.1%; in the assay with MOLT-4 leukemia, 25.9%.

Turning to `CCSc1nc2ccccc2o1`, the growth in the assay on HCT-15 colon is 102%; in the assay with HT29 colon, 113%; with SNB-75 CNS, 88.2%; in the assay with PC-3 prostate it was 92.3%; in the assay on SK-MEL-5 melanoma, 108%; in the assay with UACC-62 melanoma, 102%. The growth in the assay with LOX IMVI melanoma was 103%; with SK-MEL-28 melanoma it was 113%; with EKVX NSCLC, 104%; with SN12C renal, 88.9%; in the assay on UO-31 renal, 79.4%; in the assay with TK-10 renal it was 102%. Further, the growth with ACHN renal was 99%; in the assay with CAKI-1 renal, 87.9%; in the assay on A498 renal, 83.6%; in the assay with CCRF-CEM leukemia, 97.5%; in the assay with MOLT-4 leukemia it was 100%.

In the case of `CCC1CCCCN1C(=S)N/N=C(\C)c1ccccn1` (stereo unspecified), the growth in the assay with HCT-15 colon was 27.3%; with HT29 colon, -19.5% (active); in the assay with SNB-75 CNS it was 16.1%; in the assay on U251 CNS, 6.56% (active); in the assay on SK-MEL-5 melanoma it was -61.5% (active); in the assay with UACC-62 melanoma it was -39.8% (active). The growth with LOX IMVI melanoma was 6.45% (active); in the assay with SK-MEL-28 melanoma, 28%; with SK-MEL-2 melanoma, -11.9% (active); with EKVX NSCLC it was 10.9%; in the assay on SN12C renal, 7.07% (active); with UO-31 renal it was -17.6% (active). Also, the growth is 7% (active) in the assay with ACHN renal, 10.4% in the assay on CAKI-1 renal, -21.9% (active) in the assay on A498 renal and 13.3% in the assay with MOLT-4 leukemia.

Take `C1=C(c2ccccc2)c2ccccc2C1`: the growth in the assay with HCT-15 colon was 87.6%; with HT29 colon, 105%; in the assay with SNB-75 CNS, 90.9%; in the assay on U251 CNS, 108%; in the assay with PC-3 prostate, 82.6%; in the assay with SK-MEL-5 melanoma it was 108%. Besides, the growth was 89.7% in the assay on LOX IMVI melanoma; 116% in the assay on SK-MEL-28 melanoma; 94.4% in the assay with SK-MEL-2 melanoma; 90.5% in the assay with EKVX NSCLC; 68.8% in the assay on UO-31 renal; 119% in the assay with TK-10 renal. The growth is 81.7% with ACHN renal, 76.4% with CAKI-1 renal, 68.5% with A498 renal and 92.4% in the assay with MOLT-4 leukemia.

On to `Cc1cc(I)nc2ccccc12`, for which the growth in the assay with HCT-15 colon was 105%; in the assay on HT29 colon it was 109%; in the assay with SNB-19 CNS, 107%; in the assay with U251 CNS it was 110%; in the assay on PC-3 prostate it was 96.8%; in the assay with SK-MEL-5 melanoma, 104%. Further, the growth was 117% with UACC-62 melanoma; 112% in the assay with SK-MEL-28 melanoma; 110% in the assay on SK-MEL-2 melanoma; 101% in the assay with EKVX NSCLC; 109% with SN12C renal; 91.7% in the assay with UO-31 renal. Also, the growth is 113% in the assay on TK-10 renal; 107% in the assay on ACHN renal; 98.7% in the assay on CAKI-1 renal; 117% with A498 renal; 92.2% in the assay on CCRF-CEM leukemia; 101% in the assay on MOLT-4 leukemia.

For `COc1cc(/C=C2\SC(=S)N(/C=C/c3nc4ccccc4[nH]c3=O)C2=O)cc(OC)c1OC`, the growth in the assay with HCT-15 colon is 91.7%; in the assay with HT29 colon, 90.6%; in the assay with SNB-19 CNS, 97.5%; in the assay on U251 CNS, 81.8%; in the assay with PC-3 prostate, 95.2%; with SK-MEL-5 melanoma, 82.7%. In addition, the growth in the assay on UACC-62 melanoma was 81.9%; in the assay on LOX IMVI melanoma, 56.7%; in the assay on SK-MEL-28 melanoma it was 90.5%; in the assay on SK-MEL-2 melanoma it was 81.1%; with EKVX NSCLC, 84.6%; in the assay on SN12C renal, 98.2%. The growth in the assay with UO-31 renal is 2.14% (active); in the assay on TK-10 renal it was 70.1%; in the assay on ACHN renal, 82.4%; with CAKI-1 renal, 87.2%; in the assay with A498 renal, 60%; with CCRF-CEM leukemia, 91.7%. Further, the growth with MOLT-4 leukemia is 91.2%.

In the case of `NC(=Nc1nc(-c2ccccn2)cc2ccccc12)c1ccccn1`, the growth is 21.5% in the assay on HCT-15 colon; 13.6% in the assay on HT29 colon; 22.5% in the assay with SNB-19 CNS; 10.3% in the assay with U251 CNS; 20.6% with PC-3 prostate; -79.4% (active) in the assay on SK-MEL-5 melanoma. The growth with UACC-62 melanoma was 3.59% (active); in the assay with LOX IMVI melanoma, -5.24% (active); in the assay on SK-MEL-2 melanoma, 66.5%; with EKVX NSCLC it was 16.5%; in the assay on SN12C renal, 26.2%; in the assay with UO-31 renal it was 2.9% (active). For the same molecule, the growth is 8.11% (active) in the assay with ACHN renal, 2.97% (active) with CAKI-1 renal, 0.348% (active) in the assay with CCRF-CEM leukemia and -3.87% (active) in the assay with MOLT-4 leukemia.

These data come from PubChem BioAssay (NCI).
